Data on 28 molecules can be found in PubChem BioAssay (NCI).

Holding throughout (assay): NCI-60 one-dose screen, 48 h (100 = growth as untreated, 0 = no growth, -100 = all killed)
Settings in all cases: 10 µM unless noted

For assay [1], the system named is HCT-15 colon.
Assay [2] deals with HT29 colon.
For assay [3], the system named is SNB-75 CNS.
The subject of assay [4] is SNB-19 CNS.
In assay [5] the test system is U251 CNS.
In assay [6] the test system is PC-3 prostate.
In assay [7] the test system is SK-MEL-5 melanoma.
Assay [8] concerns UACC-62 melanoma.
Assay [9] has as its system SK-MEL-28 melanoma.

This is part of a sample that, as a whole, favours compounds with a hit. Of some 83,000 tested, about 20% had one in any assay.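 Growth was measured after 48 h exposure to one concentration of compound in 96-well plates. Values under 10 count as active.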 Unmarked numbers belong to inactive results. Activity calls are given as the source filed them.

`Nc1nc2c(c(=O)[nH]1)C(c1ccc3c(c1)OCO3)C=C(C(=O)O)N2` (configuration not stated): the growth in [1] was 111%; in [2], 108%; in [3] it was 85.6%; in assay [4] it was 104%; in assay [5] it was 101%; in [6], 113%. The values for the growth in [7], in assay [8] and in assay [9] were 102%, 116% and 96.2%, respectively.

In the case of `Cc1c(C)c2c(c(C)c1NC(=O)CCCCCCC(=O)O)CCC(C)(CCCC(C)CCCC(C)CCCC(C)C)O2` (configuration not stated), the growth was 55% in assay [1]; 39.8% in assay [2]; 93.9% in [3]; 101% in assay [4]; 68.9% in [5]; 69.7% in assay [6]. The results for the growth in [7], in [8] and in assay [9] were 81%, 89.1% and 96.1%, respectively.

As for `C=C1CC[C@@H](C(=O)OC)Cc2nc(C)ccc21`, the growth is 102% in assay [1]; 104% in assay [2]; 100% in assay [3]; 97.1% in assay [4]; 103% in [5]; 98.4% in assay [6]. Also, the figures for the growth in assay [7], in assay [8] and in assay [9] were 101%, 96.9% and 107%, respectively.

On to `N#C/C(=C\c1ccc(-c2cccc(C(F)(F)F)c2)o1)c1nc(-c2ccco2)cs1`, for which the growth in [1] is 71.7%; in [2] it was 99.8%; in assay [3] it was 82.2%; in assay [4], 93.8%; in assay [5], 96.4%; in assay [6], 90%. The results for the growth in [7], in assay [8] and in [9] were 88.1%, 78.1% and 97.7%, respectively.

`CC1c2ccccc2N(S(=O)(=O)c2ccccc2)C1C` (configuration not stated): the growth is 70.5% in assay [1]; 67.8% in assay [2]; 86% in assay [3]; 91.5% in [4]; 88% in assay [5]; 81.4% in assay [6]. Also, the growth is 89.2% in assay [7], 71.6% in assay [8] and 92.1% in assay [9].

With `COC(=O)[C@]12CC[C@@H](C(=O)/C=C/c3cccnc3)[C@@H]1[C@H]1CC[C@@H]3[C@@]4(C)C/C(=C/c5cccnc5)C(=O)C(C)(C)[C@@H]4CC[C@@]3(C)[C@]1(C)CC2`, the growth was -46.2% (active) in assay [1]; -45.5% (active) in assay [2]; -98.7% (active) in assay [3]; -87.6% (active) in assay [4]; -87.9% (active) in [5]; -14.1% (active) in assay [6]. Further, the growth in assay [7] is -98.9% (active); in assay [8], -67.9% (active); in assay [9], -96.3% (active).

Take `COc1ccc(-c2nc3ncccn3c2-c2nc3ccc(Br)cc3[nH]2)cc1`: the growth in assay [1] was 84.6%; in assay [2], 88.9%; in [3] it was 86.8%; in assay [4], 89.9%; in assay [5] it was 89.7%; in assay [6] it was 65.5%. In addition, the growth was 74.9% in assay [7], 76.5% in [8] and 92.6% in assay [9].

For `CCC(=O)c1c(C)[nH]c(C)c1C`, the growth in assay [1] was 10.6%; in [2], 36.9%; in [3], 109%; in assay [4], 94%; in assay [5], 82.5%; in [6], 79.9%. For the same molecule, the figures for the growth in assay [7], in assay [8] and in [9] were 88.9%, 95.7% and 134%, respectively.

In the case of `C=C(C)[C@@H]1CC[C@]2(CN)CC[C@]3(C)[C@H](CC[C@@H]4[C@@]5(C)CCC(=O)NC(C)(C)[C@@H]5CC[C@]43C)[C@@H]12`, the growth in assay [1] is 38.7%; in assay [2], 11.5%; in [3], 85.5%; in assay [4] it was 78.4%; in [5], 53.4%; in [6], 37.4%. In addition, the growth in assay [7] is 61.6%; in [8] it was 82.5%; in [9], 89.2%.

As to `NC1=NN=C2N(N)C(=O)c3cnn(-c4ccccc4)c3N2c2nc(-c3ccccc3)cc(-c3ccccc3)c21`, the growth in [1] is 99.8%; in assay [2], 102%; in assay [3] it was 86.2%; in assay [4] it was 93.5%; in assay [5] it was 96.3%; in assay [6], 90.5%. Also, the growth in [7] was 94%; in [8], 82.9%; in assay [9] it was 118%.

On to `CCCC1CCCCN1C(=O)OCC(C)C` (configuration not stated), for which the growth in [1] is 108%; in assay [2], 102%; in [3] it was 99.5%; in assay [4] it was 102%; in [5], 103%; in [6], 96.5%. In addition, the growth was 109% in assay [7], 103% in assay [8] and 113% in assay [9].

For the molecule `Cc1ccc(NC2CC(=O)N(c3c(C)cc(C)cc3C)C2=O)c(C)c1` (configuration not stated), the growth in assay [1] is 105%; in [2] it was 106%; in [3], 105%; in [4], 92.6%; in assay [5] it was 95.8%; in assay [6] it was 95.3%. Also, the results for the growth in assay [7], in assay [8] and in [9] were 99.9%, 94.3% and 109%, respectively.

Turning to `Cn1cccc1/C=C1/SC(=S)N(CCc2ccc(O)cc2)C1=O`, the growth in assay [1] is 22.7%; in assay [2], 94.9%; in assay [3], 41.2%; in [4], 47.2%; in assay [5], 41.8%; in assay [6], 69%. Also, the growth in assay [7] was 44.2%; in assay [8], 24.9%; in [9] it was 57.3%.

For the molecule `Cc1[c-]onc1C.Cc1[c-]onc1C.[Ag].[Ag].[NH-]S(=O)(=O)c1ccc(N=Nc2cc(N=Nc3ccc(S([NH-])(=O)=O)cc3)c3c(NC(=O)C(Cl)Cl)cccc3c2OC(=O)C(Cl)Cl)cc1`, the growth in assay [1] was 84.1%; in assay [2] it was 78.3%; in [3] it was 44.8%; in [4], 86.6%; in assay [5], 82.7%; in assay [6], 47.1%. Further, the results for the growth in assay [7], in [8] and in assay [9] were 24.2%, 85.9% and 86.4%, respectively.

`N#C/C(=C\c1ccc(-c2ccc(Cl)cc2)o1)c1nc(-c2ccco2)cs1`: the growth in assay [1] is 86.3%; in assay [2], 102%; in assay [3], 86.5%; in assay [4], 93.4%; in assay [5], 96.9%; in [6], 92.8%. Moreover, the growth in assay [7] is 91.1%; in [8], 79.7%; in [9] it was 97.5%.

In the case of `CC1(n2nnnc2N2CCCN(c3ncccc3N)CC2)CCC1`, the growth in assay [1] is 58.3%; in [2], 108%; in [3], 81.7%; in assay [4], 98.6%; in assay [5], 101%; in [6], 75.3%. The growth in assay [7] was 86.3%; in assay [8] it was 94.9%; in assay [9] it was 100%.

Regarding `COc1ccc(/C=C2\N=C(c3ccccc3)N(c3cc(OC)c(OC)cc3C(=O)N3N=C(C)CC3=O)C2=O)cc1`, the growth in [1] is 90%; in assay [2], 99.7%; in assay [3], 87.6%; in assay [4] it was 99.5%; in assay [5] it was 102%; in assay [6] it was 89.4%. Also, the results for the growth in [7], in assay [8] and in [9] were 77.3%, 65.5% and 95.2%, respectively.

On to `Fc1ccc2nc(-c3cc(-c4ccc5c(c4)OCO5)n[nH]3)[nH]c2c1`, for which the growth was 57.5% in assay [1]; 61.6% in assay [2]; 35.6% in [3]; 72.1% in assay [4]; 41.1% in assay [5]; 23.3% in [6]. Also, the values for the growth in [7], in assay [8] and in [9] were 20.4%, 53.7% and 75.3%, respectively.

As to `CCN1CCN(C(=O)[C@]23CCC(C)(C)C[C@@H]2C2=CC[C@@H]4[C@@]5(C)C/C(=C/c6ccncc6)C(=O)C(C)(C)[C@@H]5CC[C@@]4(C)[C@]2(C)CC3)CC1`, the growth is -63.9% (active) in [1]; -39.8% (active) in [2]; 25% in assay [3]; -16.1% (active) in assay [4]; -77.2% (active) in [5]; -5% (active) in assay [6]. The growth in [7] was -98.8% (active); in [8], -86% (active); in assay [9], -82.5% (active).

As for `CC1=CC(=O)N(c2cccc3c(N4C(=O)C=C(C)C4=O)cccc23)C1=O`, the growth is -2.7% (active) in assay [1]; 18% in assay [2]; 74.1% in [3]; 102% in assay [4]; 83.9% in assay [5]; 94.8% in assay [6]. For the same molecule, the growth in [7] was 105%; in assay [8], 94.5%; in assay [9], 103%.

Take `CCN1CCN(C(=O)[C@]23CC[C@@H](C)[C@H](C)[C@H]2C2=CC[C@@H]4[C@@]5(C)C/C(=C/c6cccc(OC)c6OC)C(=O)C(C)(C)[C@@H]5CC[C@@]4(C)[C@]2(C)CC3)CC1`: the growth in [1] is 19.2%; in [2], 21.5%; in assay [3], 35.6%; in assay [4], 53.1%; in [5], 38.4%; in assay [6], 18.8%. For the same molecule, the growth is 46.2% in assay [7], 57.4% in assay [8] and 58.7% in assay [9].

`CC(=O)c1c(C)[nH]c(-c2nc3ccc(N4CCN(C)CC4)cc3[nH]2)c1-c1ccc2c(c1)OCCO2`: the growth was 8.46% (active) in assay [1]; 14.2% in assay [2]; 1.99% (active) in assay [3]; 51.3% in assay [4]; 57.2% in [5]; 45.8% in [6]. For the same molecule, the growth is 26.1% in assay [7], 20.9% in assay [8] and 50.8% in [9].

For the molecule `c1csc(-c2nc(-c3cc4ccccc4c(N4CCOCC4)n3)cs2)c1`, the growth in [1] is 90.4%; in assay [2] it was 97.1%; in assay [3], 81.5%; in [4], 87.1%; in [5], 82.2%; in assay [6] it was 93.4%. Moreover, the growth was 54.5% in [7], 28.9% in [8] and 55.2% in assay [9].

Regarding `O=[N+]([O-])c1cccc(/C=N\Nc2ccccc2)c1`, the growth in assay [1] is 58%; in [2], 80%; in assay [3] it was 78.5%; in [4], 95.5%; in [5], 83.4%; in assay [6] it was 67%. Further, the results for the growth in [7], in [8] and in assay [9] were 92.5%, 4.87% (active) and 103%, respectively.

Regarding `N#CC1=C(N)Oc2c(c(N)nn2-c2ccccc2)C1c1ccc(Cl)cc1Cl` (configuration not stated), the growth was 100% in [1]; 115% in assay [2]; 73.2% in [3]; 95.2% in [4]; 91.6% in [5]; 94.5% in assay [6]. Moreover, the values for the growth in [7], in [8] and in [9] were 101%, 88.7% and 104%, respectively.

On to `N#CC1C(=N)Cc2ccccc2-c2ccccc21` (configuration not stated), for which the growth is 37.9% in assay [1]; 12.4% in [2]; 54.3% in assay [3]; 64.1% in assay [4]; 37.7% in assay [5]; 62.1% in [6]. For the same molecule, the growth in assay [7] was 40.7%; in [8], 39.1%; in [9], 58.3%.

`O=C(O)c1cccc2c1C(=O)N(c1ccc3c(c1)Cc1ccccc1-3)C2=O`: the growth is 108% in assay [1]; 99.9% in [2]; 91.6% in [3]; 111% in assay [4]; 111% in assay [5]; 97.6% in assay [6]. The values for the growth in assay [7], in [8] and in assay [9] were 110%, 112% and 110%, respectively.

`O=C1/C(=C\C(Cl)=C/c2ccc([N+](=O)[O-])cc2)SC(=S)N1CCc1ccc(O)cc1`: the growth in assay [1] was -49.9% (active); in [2], -15.3% (active); in [3], -27.7% (active); in assay [4], -59.7% (active); in assay [5], -88% (active); in assay [6], -14.8% (active). In addition, the growth in [7] is -78.9% (active); in [8], -30.8% (active); in assay [9], -61.2% (active).
